About 2,000 (36%) of roughly 5,500 compounds were called active. Inconclusive results (about 18%) are left out. No stated cut-off is given here; in the data, active means normalized growth mostly below about 0.91 (no sharp cut-off); inconclusive means no clear call, values can overlap the other calls; inactive means mostly above about 0.92. The list shows a part of the results.
Assay: chemical genetic growth profiling, strain panel (AID 1159580);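 further: tested at 20 µM; growth read once vehicle control cultures reached saturation at 30 °C; 1 = growth at the plate median or of vehicle wells; lower values mean less growth of the strain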
Details: growth OD

Measured: normalized growth

Cc1cc(=O)n(-c2ccccc2)n1C
inactive: S. cerevisiae deletion strains, locus YJR066W, strain TOR1, active compounds read low 0.984 | S. cerevisiae deletion strains, locus YJR075W, strain HOC1, active compounds read low 1 | S. cerevisiae deletion strains, locus YKL009W, strain mrt4, active compounds read low 1 | S. cerevisiae deletion strains, locus YKL068W, active compounds read low 1 | S. cerevisiae deletion strains, locus YKL085W, strain MDH1 (second series), active compounds read low 0.987 | S. cerevisiae deletion strains, locus YKL085W, strain MDH1, active compounds read low 0.987 | S. cerevisiae deletion strains, locus YKL160W, strain elf1, active compounds read low 0.936 | S. cerevisiae deletion strains, locus YKR001C, strain vps1, active compounds read low 1.02 | S. cerevisiae deletion strains, locus YKR026C, strain gcn3, active compounds read low 1 | S. cerevisiae deletion strains, locus YKR091W, strain srl3, active compounds read low 0.99 | S. cerevisiae deletion strains, locus YLL001W, strain dnm1, active compounds read low 0.921 | S. cerevisiae deletion strains, locus YLL026W, active compounds read low 1 | S. cerevisiae deletion strains, locus YLL041C, strain sdh2, active compounds read low 0.991 | S. cerevisiae deletion strains, locus YLR027C, strain aat2, active compounds read low 1 | S. cerevisiae deletion strains, locus YLR039C, strain RIC1, active compounds read low 1.04 | S. cerevisiae deletion strains, locus YLR058C, strain SHM2, active compounds read low 1 | S. cerevisiae deletion strains, locus YLR102C, strain apc9, active compounds read low 0.991 | S. cerevisiae deletion strains, locus YLR113W, strain HOG1, active compounds read low 0.981 | S. cerevisiae deletion strains, locus YLR221C, strain rsa3, active compounds read low 0.976 | S. cerevisiae deletion strains, locus YLR258W, strain gsy2, active compounds read low 1.07 | S. cerevisiae deletion strains, locus YLR262C, strain YPT6 (second series), active compounds read low 0.967 | S. cerevisiae deletion strains, locus YLR262C, strain YPT6, active compounds read low 1.07 | S. cerevisiae deletion strains, locus YLR268W, strain sec22, active compounds read low 0.992 | S. cerevisiae deletion strains, locus YLR320W, strain mms22, active compounds read low 0.96 | S. cerevisiae deletion strains, locus YLR330W, strain CHS5, active compounds read low 1.01 | S. cerevisiae deletion strains, locus YLR342W, strain FKS1 (second series), active compounds read low 1.02 | S. cerevisiae deletion strains, locus YLR342W, strain FKS1, active compounds read low 0.99 | S. cerevisiae deletion strains, locus YLR357W, strain rsc2, active compounds read low 0.988 | S. cerevisiae deletion strains, locus YLR370C, strain arc18, active compounds read low 0.991 | S. cerevisiae deletion strains, locus YLR371W, strain rom2, active compounds read low 0.987 | S. cerevisiae deletion strains, locus YLR384C, strain iki3, active compounds read low 1 | S. cerevisiae deletion strains, locus YLR418C, strain cdc73, active compounds read low 0.995 | S. cerevisiae deletion strains, locus YML016C, strain PPZ1, active compounds read low 1.01 | S. cerevisiae deletion strains, locus YML032C, strain rad52, active compounds read low 0.993 | S. cerevisiae deletion strains, locus YML120C, strain ndi1, active compounds read low 0.97 | S. cerevisiae deletion strains, locus YML124C, strain tub3, active compounds read low 0.984 | S. cerevisiae deletion strains, locus YMR058W, strain fet3, active compounds read low 0.99 | S. cerevisiae deletion strains, locus YMR078C, strain ctf18, active compounds read low 0.975 | S. cerevisiae deletion strains, locus YMR125W, strain sto1, active compounds read low 0.935 | S. cerevisiae deletion strains, locus YMR129W, active compounds read low 0.998 | S. cerevisiae deletion strains, locus YMR205C, strain PFK2, active compounds read low 0.946 | S. cerevisiae deletion strains, locus YMR223W, strain ubp8, active compounds read low 0.99 | S. cerevisiae deletion strains, locus YMR231W, strain pep5, active compounds read low 0.997 | S. cerevisiae deletion strains, locus YMR307W, strain GAS1, active compounds read low 1.09 | S. cerevisiae deletion strains, locus YNL067W, strain RPL9B, active compounds read low 0.995 | S. cerevisiae deletion strains, locus YNL071W, strain lat1, active compounds read low 0.992 | S. cerevisiae deletion strains, locus YNL128W, strain TEP1, active compounds read low 1.01 | S. cerevisiae deletion strains, locus YNL153C, strain GIM3, active compounds read low 0.991 | S. cerevisiae deletion strains, locus YNL183C, strain NPR1, active compounds read low 0.987 | S. cerevisiae deletion strains, locus YNL209W, strain ssb2, active compounds read low 0.994 | S. cerevisiae deletion strains, locus YNL233W, strain BNI4, active compounds read low 0.989 | S. cerevisiae deletion strains, locus YNL248C, strain rpa49, active compounds read low 0.952 | S. cerevisiae deletion strains, locus YNL250W, strain rad50, active compounds read low 1 | S. cerevisiae deletion strains, locus YNL271C, strain bni1, active compounds read low 0.989 | S. cerevisiae deletion strains, locus YNL298W, strain CLA4, active compounds read low 1.01 | S. cerevisiae deletion strains, locus YNL307C, strain MCK1, active compounds read low 0.991 | S. cerevisiae deletion strains, locus YNL322C, strain KRE1 (second series), active compounds read low 0.991 | S. cerevisiae deletion strains, locus YNR049C, strain mso1, active compounds read low 1 | S. cerevisiae deletion strains, locus YNR052C, strain pop2, active compounds read low 0.982 | S. cerevisiae deletion strains, locus YOL006C, strain TOP1, active compounds read low 0.961 | S. cerevisiae deletion strains, locus YOL012C, strain htz1 1.68 | S. cerevisiae deletion strains, locus YOL147C, strain pex11, active compounds read low 0.989 | S. cerevisiae deletion strains, locus YOR001W, strain rrp6, active compounds read low 1.05 | S. cerevisiae deletion strains, locus YOR061W, strain CKA2, active compounds read low 1.02 | S. cerevisiae deletion strains, locus YOR069W, strain VPS5, active compounds read low 1.01 | S. cerevisiae deletion strains, locus YOR070C, strain gyp1, active compounds read low 0.999 | S. cerevisiae deletion strains, locus YOR080W, strain dia2, active compounds read low 0.999 | S. cerevisiae deletion strains, locus YOR083W, strain WHI5, active compounds read low 0.949 | S. cerevisiae deletion strains, locus YOR106W, strain vam3, active compounds read low 0.957 | S. cerevisiae deletion strains, locus YOR136W, strain idh2, active compounds read low 0.986 | S. cerevisiae deletion strains, locus YOR144C, strain elg1, active compounds read low 0.995 | S. cerevisiae deletion strains, locus YOR184W, strain ser1, active compounds read low 1.01 | S. cerevisiae deletion strains, locus YOR231W, strain MKK1, active compounds read low 1.04 | S. cerevisiae deletion strains, locus YOR265W, strain rbl2, active compounds read low 0.994 | S. cerevisiae deletion strains, locus YOR270C, strain vph1, active compounds read low 0.964 | S. cerevisiae deletion strains, locus YOR290C, strain snf2, active compounds read low 0.945 | S. cerevisiae deletion strains, locus YOR316C, strain cot1, active compounds read low 0.985 | S. cerevisiae deletion strains, locus YPL051W, strain arl3, active compounds read low 0.98 | S. cerevisiae deletion strains, locus YPL078C, strain atp4, active compounds read low 0.936 | S. cerevisiae deletion strains, locus YPL106C, strain sse1, active compounds read low 0.981 | S. cerevisiae deletion strains, locus YPL240C, strain hsp82, active compounds read low 1.01 | S. cerevisiae deletion strains, locus YPL256C, strain CLN2, active compounds read low 0.999 | S. cerevisiae deletion strains, locus YPR119W, strain clb2, active compounds read low 0.982 | S. cerevisiae deletion strains, locus YPR141C, strain kar3, active compounds read low 0.995 | S. cerevisiae deletion strains, locus YPR163C, strain tif3, active compounds read low 0.992 | S. cerevisiae deletion strains, locus YPR167C, strain met16, active compounds read low 0.984 | S. cerevisiae deletion strains, strain wtn01, active compounds read low 0.979 | S. cerevisiae strains, strain wild type, active compounds read low 1.01
